Experimental data published in PubChem BioAssay.
The source made the active and inactive calls.

Key:
Albumin (Bos taurus) = Albumin (Bos taurus) (UniProt P02769); test: bovine serum albumin binders on microarray, profiling panel, artefact control for SMM control protein annotation, biochemical, small-molecule microarray, Alexa647 label, 635/667 nm fluorescence (AID 1118); conditions: BSA-A647 binding, fluorescence 635 nm, higher = more signal;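 note: score merges 667 nm emission intensity and signal-to-noise per printed compound spot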
[1] = small-molecule microarray binders of probe aXIP, primary screen, biochemical, NeuroSMM set, 635/667 nm fluorescence (AID 1119); conditions: higher = more signal, called active from +8 up or from −8 down;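 note: probe is the protein aXip251-270 applied at 1 µg/mL to compound-printed slides; binding of probe to printed compounds measured as 667 nm fluorescence plus signal to noise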
[2] = small-molecule binders of probe aNOTCH3, primary screen, biochemical, small-molecule microarray, 635/667 nm fluorescence (AID 1120); conditions: higher = more signal;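 note: probe is a biotin-tagged antibody raised against NOTCH3 rather than NOTCH3 protein; score merges spot fluorescence near 667 nm with spot signal to noise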
[3] = small-molecule binders of probe aNOTCH2, primary screen, biochemical, small-molecule microarray, 635/667 nm fluorescence (AID 1121); conditions: higher = more signal;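 note: score merges feature fluorescence read at 667 nm with its signal to noise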
[4] = molecular target: Carbonic anhydrase 2 (Homo sapiens) (UniProt P00918); test: CAII small-molecule binders, profiling panel, biochemical, small-molecule microarray, Alexa647-labelled CAII (AID 1122); conditions: CAII-A647 binding fluorescence, higher = more signal
[5] = COS7 lysate on small-molecule microarray, probe aHis, 635 nm (AID 1123); conditions: COS7 cell lysate, fluorescence, higher = more signal;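 note: z-score combines 667nm fluorescence intensity with signal-to-noise per printed compound spot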
[6] = compound binding in COS7 lysate, probe aLAP1, primary screen, cell lysate, small-molecule microarray (AID 1124); conditions: probe aLAP1, fluorescence, higher = more signal;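 note: lysate comes from COS7 cells expressing LAP1 and is applied at 0.3 µg/mL; score merges spot fluorescence near 667 nm with signal-to-noise over triplicate slides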
Sam68 (KHDRBS1) = test: Sam68 small-molecule binders, primary screen, biochemical, small-molecule microarray, 635 nm fluorescence (AID 1125); conditions: small-molecule microarray binding, higher = more signal;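 note: score merges 667 nm channel intensity with signal to noise over triplicate slides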
[7] = test system: Chordin-like protein 2 (CHRDL2); test: CHRDL2 small-molecule binders, primary screen, biochemical, small-molecule microarray, 635 nm fluorescence (AID 1126); conditions: small-molecule microarray binding, fluorescence 635 nm; higher = more signal;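 note: printed compound slides probed with Chrdl2 protein at 4 µg/mL for 1 h at 4 C; score merges 667 nm emission intensity with signal to noise over three replicate slides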
[8] = molecular target: Concanavalin-A (Canavalia ensiformis) (UniProt P02866); test: ConA small-molecule binders, primary screen, artefact control for SMM control protein annotation, biochemical, small-molecule microarray, Alexa647 label, 635 nm (AID 1127); conditions: ConA-A647 binding fluorescence, higher = more signal;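 note: z combines 667 nm emission intensity with signal-to-noise across three replicate slides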
[9] = anti-His antibody binders, primary screen, artefact control for SMM control protein annotation, biochemical, small-molecule microarray, 635 nm fluorescence (AID 1128); conditions: anti-His Alexa647 antibody binding, higher = more signal;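 note: score merges feature fluorescence with signal-to-noise for each printed compound spot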
[10] = test system: Human papillomavirus type 1a E7 protein (residues 1-88); test: HPV1a E7 small-molecule binders, primary screen, biochemical, small-molecule microarray, residues 1-88, 635 nm (AID 1129); conditions: small-molecule microarray binding, fluorescence 635 nm; higher = more signal
[11] = molecular target: Focal adhesion kinase 1 (Homo sapiens) (UniProt Q05397); test: small-molecule microarray binders of FAK, primary screen, biochemical, 635/667 nm fluorescence, BSA, DTT (AID 1130); conditions: PTK2 binding, 635 nm fluorescence, higher = more signal;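 note: composite of spot emission at 667 nm and signal to noise over triplicate slides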
[12] = test system: Fibrinogen (Alexa647-labelled); test: fibrinogen binders on compound microarrays, profiling panel, artefact control for SMM control-protein annotation, biochemical, small-molecule microarray, 635/667 nm fluorescence (AID 1131); conditions: fibrinogen-A647 binding fluorescence, higher = more signal;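 note: z-score merges 667 nm fluorescence with per-spot signal-to-noise over triplicate slides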
[13] = molecular target: Follistatin (Homo sapiens) (UniProt P19883); test: follistatin binders on small-molecule microarrays, primary screen, biochemical, small-molecule microarray, 635/667 nm fluorescence (AID 1132); conditions: FST binding, 635 nm fluorescence, higher = more signal
[14] = molecular target: Fibroblast growth factor 2 (Homo sapiens) (UniProt P09038); test: FGF2 binders on small-molecule microarrays, primary screen, biochemical, small-molecule microarray, 635/667 nm fluorescence (AID 1133); conditions: small-molecule microarray binding, FGF2, fluorescence 635/667; higher = more signal
[15] = mitochondrial membrane potential change in A549 cells, profiling panel, cell-based, JC-1 fluorescence, basal, 24 h, 100 nL (AID 1138); conditions: higher = more signal;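 note: A549 lung adenocarcinoma cells under basal conditions with no added stimulus; test concentration not given here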
Lefty1 = Lefty1 binders on small-molecule microarrays, primary screen, biochemical, small-molecule microarray, 635/667 nm fluorescence (AID 1139); conditions: small-molecule microarray binding, fluorescence 635/667; higher = more signal
[16] = test system: wheat germ agglutinin (Triticum aestivum), Alexa647-labelled; test: wheat germ agglutinin binders on compound microarrays, profiling panel, artefact control for SMM control-protein annotation, biochemical, small-molecule microarray, 635/667 nm fluorescence (AID 1140); conditions: WGA-A647 binding, 635 nm fluorescence, higher = more signal;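 note: score merges 667 nm feature emission with signal to noise over triplicate slides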
[17] = molecular target: Luciferin 4-monooxygenase (Photinus pyralis) (UniProt P08659); test: firefly luciferase enzyme inhibitors, primary screen, biochemical, luminescence, purified enzyme, 2006 set (AID 1141); conditions: SteadyGlo luminescence, 30 min, higher = more signal, called active from +8 up or from −8 down;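 note: cell-free assay with purified firefly luciferase at 100 ng per well in PBS; test concentration not given here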
Luciferin 4-monooxygenase (Photinus pyralis), sequence (P08659 whole entry, looked up): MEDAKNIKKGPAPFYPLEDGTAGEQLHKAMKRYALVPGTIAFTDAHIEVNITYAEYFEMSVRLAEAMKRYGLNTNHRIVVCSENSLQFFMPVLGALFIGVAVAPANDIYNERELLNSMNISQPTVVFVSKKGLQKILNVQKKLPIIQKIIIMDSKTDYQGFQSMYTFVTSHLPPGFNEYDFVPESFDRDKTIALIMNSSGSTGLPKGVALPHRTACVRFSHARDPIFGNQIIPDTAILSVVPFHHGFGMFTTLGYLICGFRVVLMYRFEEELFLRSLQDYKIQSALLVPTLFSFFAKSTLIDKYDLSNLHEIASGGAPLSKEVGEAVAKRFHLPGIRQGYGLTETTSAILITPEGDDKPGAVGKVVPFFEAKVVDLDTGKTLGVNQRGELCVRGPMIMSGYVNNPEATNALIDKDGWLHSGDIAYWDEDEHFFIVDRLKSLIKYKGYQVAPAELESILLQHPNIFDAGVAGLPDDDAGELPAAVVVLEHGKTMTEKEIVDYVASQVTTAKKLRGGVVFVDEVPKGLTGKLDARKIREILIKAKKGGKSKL

Concanavalin-A (Canavalia ensiformis), sequence (P02866 whole entry, looked up): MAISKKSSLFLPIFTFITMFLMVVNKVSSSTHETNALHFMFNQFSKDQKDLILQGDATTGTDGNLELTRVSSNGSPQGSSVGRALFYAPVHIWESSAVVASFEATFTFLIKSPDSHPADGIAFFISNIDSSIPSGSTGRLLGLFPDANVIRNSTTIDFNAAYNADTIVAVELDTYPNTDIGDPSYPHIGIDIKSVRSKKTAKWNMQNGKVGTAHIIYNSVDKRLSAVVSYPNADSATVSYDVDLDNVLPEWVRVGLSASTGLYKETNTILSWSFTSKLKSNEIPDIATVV
Albumin (Bos taurus), sequence (P02769 whole entry, looked up): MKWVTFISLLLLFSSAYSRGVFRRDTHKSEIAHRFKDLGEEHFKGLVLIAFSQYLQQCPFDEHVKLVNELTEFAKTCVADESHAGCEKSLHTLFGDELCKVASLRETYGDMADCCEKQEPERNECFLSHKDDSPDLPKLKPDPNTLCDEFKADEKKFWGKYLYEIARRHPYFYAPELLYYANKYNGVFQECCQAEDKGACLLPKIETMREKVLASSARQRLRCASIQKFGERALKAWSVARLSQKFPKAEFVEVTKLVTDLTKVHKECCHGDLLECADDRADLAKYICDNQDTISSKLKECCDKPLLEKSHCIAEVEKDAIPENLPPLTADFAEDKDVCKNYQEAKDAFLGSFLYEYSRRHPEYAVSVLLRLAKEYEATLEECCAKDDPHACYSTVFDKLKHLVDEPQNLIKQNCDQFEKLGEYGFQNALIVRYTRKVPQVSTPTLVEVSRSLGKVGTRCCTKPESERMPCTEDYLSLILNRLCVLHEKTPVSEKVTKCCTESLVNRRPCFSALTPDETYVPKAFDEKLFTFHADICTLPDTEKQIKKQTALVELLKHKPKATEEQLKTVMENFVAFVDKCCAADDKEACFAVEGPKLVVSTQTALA
Follistatin (Homo sapiens), sequence (P19883 whole entry, looked up): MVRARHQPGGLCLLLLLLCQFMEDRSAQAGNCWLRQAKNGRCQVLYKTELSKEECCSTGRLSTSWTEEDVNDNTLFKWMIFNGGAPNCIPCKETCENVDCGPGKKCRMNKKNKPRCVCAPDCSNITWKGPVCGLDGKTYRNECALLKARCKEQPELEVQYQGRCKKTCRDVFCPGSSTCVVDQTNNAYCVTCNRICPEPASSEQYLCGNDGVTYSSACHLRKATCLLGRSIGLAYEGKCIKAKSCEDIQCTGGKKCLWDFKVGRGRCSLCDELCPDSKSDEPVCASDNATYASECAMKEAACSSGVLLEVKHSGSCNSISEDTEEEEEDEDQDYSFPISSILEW
Fibroblast growth factor 2 (Homo sapiens), sequence (P09038 whole entry, looked up): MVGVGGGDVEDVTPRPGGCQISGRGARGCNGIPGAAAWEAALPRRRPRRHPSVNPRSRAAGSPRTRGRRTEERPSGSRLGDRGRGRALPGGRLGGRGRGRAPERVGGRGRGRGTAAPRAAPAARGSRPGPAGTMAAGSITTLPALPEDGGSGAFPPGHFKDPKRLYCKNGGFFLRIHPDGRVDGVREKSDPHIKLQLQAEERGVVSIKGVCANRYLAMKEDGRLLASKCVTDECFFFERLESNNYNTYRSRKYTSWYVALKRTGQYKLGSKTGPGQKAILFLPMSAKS
Focal adhesion kinase 1 (Homo sapiens), sequence (Q05397 whole entry, looked up): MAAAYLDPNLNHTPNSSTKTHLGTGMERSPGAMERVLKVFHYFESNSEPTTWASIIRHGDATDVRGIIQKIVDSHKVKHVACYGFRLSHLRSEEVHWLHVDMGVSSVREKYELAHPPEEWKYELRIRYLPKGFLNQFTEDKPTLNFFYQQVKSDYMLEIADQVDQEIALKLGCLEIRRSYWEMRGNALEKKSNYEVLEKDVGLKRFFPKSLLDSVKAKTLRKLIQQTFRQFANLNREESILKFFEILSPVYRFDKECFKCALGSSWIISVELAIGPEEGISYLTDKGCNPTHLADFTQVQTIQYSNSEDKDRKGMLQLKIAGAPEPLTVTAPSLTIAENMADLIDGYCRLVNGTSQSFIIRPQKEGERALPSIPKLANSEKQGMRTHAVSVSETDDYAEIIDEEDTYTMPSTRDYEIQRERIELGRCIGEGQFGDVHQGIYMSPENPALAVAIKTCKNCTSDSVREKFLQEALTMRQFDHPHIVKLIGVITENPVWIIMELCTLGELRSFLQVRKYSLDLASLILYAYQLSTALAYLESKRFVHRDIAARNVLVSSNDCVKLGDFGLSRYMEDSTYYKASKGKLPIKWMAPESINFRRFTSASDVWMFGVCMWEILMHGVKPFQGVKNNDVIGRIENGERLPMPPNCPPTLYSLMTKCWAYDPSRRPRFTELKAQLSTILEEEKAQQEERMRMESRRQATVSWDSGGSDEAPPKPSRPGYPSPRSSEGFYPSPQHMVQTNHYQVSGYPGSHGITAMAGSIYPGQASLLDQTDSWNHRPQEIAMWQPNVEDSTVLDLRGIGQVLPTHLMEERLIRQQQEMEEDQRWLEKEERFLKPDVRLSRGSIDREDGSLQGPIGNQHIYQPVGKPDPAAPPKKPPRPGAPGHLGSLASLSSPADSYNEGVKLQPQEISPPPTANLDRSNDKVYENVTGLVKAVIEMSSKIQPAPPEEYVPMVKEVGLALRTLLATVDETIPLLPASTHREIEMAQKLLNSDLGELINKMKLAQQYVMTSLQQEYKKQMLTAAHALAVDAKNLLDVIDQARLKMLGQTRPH

COc1ccc([C@H]2C[C@H]3C(Br)=C[C@@]2(CO)C(=O)[C@]32CO2)cc1
composite z-score (Albumin (Bos taurus)): -0.613
composite Z-score [1]: -0.0805 (inactive)
composite z-score [2]: -0.103
composite z-score [3]: -0.0684
composite z-score [4]: 0.0574
composite z-score [5]: -0.128
composite z-score [6]: 0.289
composite z-score (Sam68 (KHDRBS1)): -0.318
composite z-score [7]: 0.282
composite z-score [8]: 0.178
composite z-score [9]: -0.436
composite z-score [10]: -0.99
composite z-score [11]: 0.125
composite z-score [12]: 0.281
composite z-score [13]: -0.0737
composite z-score [14]: -0.441
z-score [15]: -0.592
composite z-score (Lefty1): -0.271
composite z-score [16]: 0.138
z-score [17]: 0.601 (inactive)

COc1ccc([C@H]2OC[C@@H]3CCC(=O)N32)cc1
composite z-score (Albumin (Bos taurus)): 0.626
composite Z-score [1]: 1.42 (inactive)
composite z-score [2]: 0.0948
composite z-score [3]: -0.161
composite z-score [4]: 0.286
composite z-score [5]: -0.215
composite z-score [6]: 0.552
composite z-score (Sam68 (KHDRBS1)): 0.382
composite z-score [7]: 0.504
composite z-score [8]: 0.3
composite z-score [9]: 0.822
composite z-score [10]: 1.02
composite z-score [11]: 0.0902
composite z-score [12]: 0.362
composite z-score [13]: 0.886
composite z-score [14]: 0.031
z-score [15]: 0.779
composite z-score (Lefty1): 1.36
composite z-score [16]: 0.329
z-score [17]: -0.699 (inactive)

O=C1[C@H]2C=C(Br)[C@H](C[C@@H]2OCCCCCCO)[C@@]12CO2
composite z-score (Albumin (Bos taurus)): -0.699
composite Z-score [1]: 0.926 (inactive)
composite z-score [2]: 0.265
composite z-score [3]: -0.0064
composite z-score [4]: -0.382
composite z-score [5]: -0.469
composite z-score [6]: 0.206
composite z-score (Sam68 (KHDRBS1)): -0.733
composite z-score [7]: 0.0547
composite z-score [8]: -1.57
composite z-score [9]: -0.847
composite z-score [10]: -1.57
composite z-score [11]: -0.191
composite z-score [12]: -1.94
composite z-score [13]: -0.266
composite z-score [14]: 0.263
z-score [15]: -0.363
composite z-score (Lefty1): -0.406
composite z-score [16]: -2.03
z-score [17]: 0.364 (inactive)

CCCCCCc1nc(-c2ccc(-c3ccc(Cl)c(Cl)c3)o2)cc2c1[Si](C(C)C)(C(C)C)O[C@H]2c1ccccc1
composite z-score (Albumin (Bos taurus)): 0.108
composite Z-score [1]: 1.35 (inactive)
composite z-score [2]: -0.292
composite z-score [3]: -0.153
composite z-score [4]: 0.739
composite z-score [5]: 0.458
composite z-score [6]: -0.418
composite z-score (Sam68 (KHDRBS1)): -0.472
composite z-score [7]: -0.517
composite z-score [8]: -0.131
composite z-score [9]: -0.403
composite z-score [10]: -0.73
composite z-score [11]: -0.132
composite z-score [12]: -1.34
composite z-score [13]: -0.348
composite z-score [14]: -0.434
z-score [15]: -0.859
composite z-score (Lefty1): 0.0259
composite z-score [16]: 1.04
z-score [17]: 0.712 (inactive)

C#CCN(C/C=C/c1ccccc1)[C@H](CO)c1ccccc1
composite z-score (Albumin (Bos taurus)): -0.287
composite Z-score [1]: -0.014 (inactive)
composite z-score [2]: -0.274
composite z-score [3]: -0.196
composite z-score [4]: 0.0571
composite z-score [5]: -0.128
composite z-score [6]: -0.0886
composite z-score (Sam68 (KHDRBS1)): -0.142
composite z-score [7]: -0.0231
composite z-score [8]: -0.159
composite z-score [9]: -0.429
composite z-score [10]: 0.168
composite z-score [11]: -0.0352
composite z-score [12]: -0.213
composite z-score [13]: 0.495
composite z-score [14]: 0.444
z-score [15]: -1.38
composite z-score (Lefty1): 0.968
composite z-score [16]: 0.241
z-score [17]: 0.616 (inactive)

CCOC(=O)C[C@H]1[C@H](OC(=O)c2cc3ccccc3oc2=O)[C@@H](NC(=O)CC(C)C)c2cc(OCCCO)ccc2N1C(=O)c1ccccc1
composite z-score (Albumin (Bos taurus)): 0.793
composite Z-score [1]: -0.081 (inactive)
composite z-score [2]: -0.0044
composite z-score [3]: -0.14
composite z-score [4]: 0.308
composite z-score [5]: 0.614
composite z-score [6]: 0.139
composite z-score (Sam68 (KHDRBS1)): 1.21
composite z-score [7]: 0.202
composite z-score [8]: 0.298
composite z-score [9]: 0.615
composite z-score [10]: 0.926
composite z-score [11]: 0.399
composite z-score [12]: 0.595
composite z-score [13]: 0.478
composite z-score [14]: 0.427
z-score [15]: -0.399
composite z-score (Lefty1): 0.696
composite z-score [16]: 0.634
z-score [17]: -0.291 (inactive)

O=C1O[C@@H](c2ccccc2)[C@@H](c2ccccc2)N2[C@@H](c3ccccc3OCCO)[C@]3(C(=O)Nc4ccc(C#CC5(O)CCCCCC5)cc43)[C@@H](C(=O)N3CCN(c4ncccn4)CC3)[C@H]12
composite z-score (Albumin (Bos taurus)): 0.287
composite Z-score [1]: 0.276 (inactive)
composite z-score [2]: -0.0416
composite z-score [3]: -0.131
composite z-score [4]: 0.398
composite z-score [5]: 1.47
composite z-score [6]: 0.795
composite z-score (Sam68 (KHDRBS1)): 1.21
composite z-score [7]: 0.183
composite z-score [8]: 1.02
composite z-score [9]: 1.25
composite z-score [10]: 1.2
composite z-score [11]: 0.564
composite z-score [12]: 0.885
composite z-score [13]: 1.03
composite z-score [14]: 1.15
z-score [15]: -0.758
composite z-score (Lefty1): 0.62
composite z-score [16]: 0.742
z-score [17]: -1.39 (inactive)

O=C1C2C=CC(C(O)c3cc(C(F)(F)F)cc(C(F)(F)F)c3)N(Nc3ccccc3)C2C(=O)N1c1ccccc1 (stereo not given)
composite z-score (Albumin (Bos taurus)): -0.0814
composite Z-score [1]: 0.837 (inactive)
composite z-score [2]: 0.0435
composite z-score [3]: -0.101
composite z-score [4]: 0.723
composite z-score [5]: 2.51
composite z-score [6]: -0.233
composite z-score (Sam68 (KHDRBS1)): 1.04
composite z-score [7]: -0.357
composite z-score [8]: -0.236
composite z-score [9]: 0.692
composite z-score [10]: 1.27
composite z-score [11]: 0.838
composite z-score [12]: 0.462
composite z-score [13]: 0.0145
composite z-score [14]: -0.601
z-score [15]: -0.424
composite z-score (Lefty1): 0.192
composite z-score [16]: 0.173
z-score [17]: -1.47 (inactive)

C=C(C)[C@@H]1CC=C(C(O)C2C=CC3C(=O)NC(=O)C3N2Nc2ccc(Cl)cc2Cl)CC1 (stereo not given in full)
composite z-score (Albumin (Bos taurus)): 1
composite Z-score [1]: 0.114 (inactive)
composite z-score [2]: 0.0221
composite z-score [3]: 0.0032
composite z-score [4]: 0.708
composite z-score [5]: 2
composite z-score [6]: 0.708
composite z-score (Sam68 (KHDRBS1)): 1.31
composite z-score [7]: 0.41
composite z-score [8]: 1.11
composite z-score [9]: 1.83
composite z-score [10]: 1.2
composite z-score [11]: 1.33
composite z-score [12]: 1
composite z-score [13]: 1.14
composite z-score [14]: -0.853
z-score [15]: -1.25
composite z-score (Lefty1): -0.336
composite z-score [16]: 1.34
z-score [17]: 0.022 (inactive)

CCOc1cc(C(O)C2C=CC3C(=O)N(c4ccccc4)C(=O)C3N2Nc2ccc(C(C)C)cc2)ccc1O (stereo not given)
composite z-score (Albumin (Bos taurus)): 0.925
composite Z-score [1]: 0.203 (inactive)
composite z-score [2]: 0.15
composite z-score [3]: -0.0274
composite z-score [4]: 0.79
composite z-score [5]: 2.63
composite z-score [6]: 0.33
composite z-score (Sam68 (KHDRBS1)): 1.29
composite z-score [7]: 0.161
composite z-score [8]: 1.09
composite z-score [9]: 1.72
composite z-score [10]: 1.23
composite z-score [11]: 0.543
composite z-score [12]: 0.963
composite z-score [13]: 1.03
composite z-score [14]: 0.0704
z-score [15]: 0.898
composite z-score (Lefty1): 0.135
composite z-score [16]: 1.3
z-score [17]: 0.12 (inactive)
